# Experimental data: publication PMC7862700, “An all-to-all approach to the identification of sequence-specific readers for epigenetic DNA modifications on cytosine”
# How the values were obtained:
# Experiment in all cases: DAPPL (digital affinity profiling via proximity ligation, sequencing); 10 mM Tris-HCl pH 7.5, 50 mM NaCl, 1 mM DTT, 4% glycerol, room temperature, 30 min; GST-TFs on glutathione beads, 16-mer random dsDNA library, 0.1% formaldehyde crosslink after washing; high values mean tight binding
# Conditions in all cases: protein: recombinant; tags: N-terminal GST; dsDNA, one strand shown
# [1] = biological target: T1, ELK1 (Homo sapiens, UniProt P19419 1-428)
# T1 sequence: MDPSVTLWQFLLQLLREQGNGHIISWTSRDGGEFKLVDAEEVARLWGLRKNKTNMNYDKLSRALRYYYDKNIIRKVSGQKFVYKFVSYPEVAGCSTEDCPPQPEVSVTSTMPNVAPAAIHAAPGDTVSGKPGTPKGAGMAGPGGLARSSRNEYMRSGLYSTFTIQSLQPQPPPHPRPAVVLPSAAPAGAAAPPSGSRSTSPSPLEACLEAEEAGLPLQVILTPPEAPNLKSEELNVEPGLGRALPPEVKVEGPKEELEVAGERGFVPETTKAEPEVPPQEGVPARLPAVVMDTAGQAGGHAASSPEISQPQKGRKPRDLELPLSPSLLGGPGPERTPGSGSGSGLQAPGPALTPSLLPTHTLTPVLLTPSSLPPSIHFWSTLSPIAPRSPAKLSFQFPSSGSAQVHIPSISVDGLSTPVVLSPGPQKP
# Method in brief: (§1)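 GST fusions of human transcription factors were expressed in yeast and captured with glutathione beads. Once given DNA barcodes and pooled alongside a tag-only sample, they were incubated for 30 min at room temperature with 200 nmole of a random double-stranded 16-mer DNA library in Tris/NaCl/DTT/glycerol buffer, then washed, crosslinked (0.1% formaldehyde), proximity-ligated, PCR-amplified and sequenced on an Illumina NextSeq500. The binding signal of each hexamer is its read frequency for a factor divided by its frequency for the tag-only sample.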
# [2] = biological target: T2, GABPA (Homo sapiens, UniProt Q06546 1-454)
# T2 sequence: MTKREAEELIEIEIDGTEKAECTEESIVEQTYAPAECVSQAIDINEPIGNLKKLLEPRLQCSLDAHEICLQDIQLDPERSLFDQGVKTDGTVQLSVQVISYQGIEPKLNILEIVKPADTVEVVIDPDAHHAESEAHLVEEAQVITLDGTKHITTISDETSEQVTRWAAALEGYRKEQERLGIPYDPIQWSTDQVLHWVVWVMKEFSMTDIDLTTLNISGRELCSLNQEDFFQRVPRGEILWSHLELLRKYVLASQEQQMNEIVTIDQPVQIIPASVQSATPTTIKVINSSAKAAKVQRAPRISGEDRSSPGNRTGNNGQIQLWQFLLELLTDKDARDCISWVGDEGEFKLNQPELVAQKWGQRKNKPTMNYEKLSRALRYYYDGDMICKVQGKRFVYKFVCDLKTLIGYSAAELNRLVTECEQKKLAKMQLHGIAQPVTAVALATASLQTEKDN
# Method in brief: as §1
# [3] = biological target: T3, ERG (Homo sapiens, UniProt P11308 1-479)
# T3 sequence: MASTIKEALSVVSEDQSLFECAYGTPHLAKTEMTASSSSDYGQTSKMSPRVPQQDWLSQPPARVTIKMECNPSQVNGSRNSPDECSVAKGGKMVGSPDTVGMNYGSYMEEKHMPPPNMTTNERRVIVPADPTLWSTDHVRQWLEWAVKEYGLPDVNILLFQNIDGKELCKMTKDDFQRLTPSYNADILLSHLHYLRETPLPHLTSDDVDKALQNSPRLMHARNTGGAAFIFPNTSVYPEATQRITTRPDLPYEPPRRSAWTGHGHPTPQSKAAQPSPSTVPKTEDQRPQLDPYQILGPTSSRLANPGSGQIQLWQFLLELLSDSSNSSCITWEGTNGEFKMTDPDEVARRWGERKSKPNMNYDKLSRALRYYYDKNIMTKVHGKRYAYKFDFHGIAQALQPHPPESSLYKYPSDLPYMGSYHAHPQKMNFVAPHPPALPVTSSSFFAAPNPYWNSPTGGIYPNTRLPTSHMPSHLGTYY
# Method in brief: as §1
# [4] = biological target: ELF1 (Homo sapiens, UniProt P32519 1-619)
# Method in brief: as §1
# [5] = biological target: T4, EHF (Homo sapiens, UniProt Q9NZC4 1-300)
# T4 sequence: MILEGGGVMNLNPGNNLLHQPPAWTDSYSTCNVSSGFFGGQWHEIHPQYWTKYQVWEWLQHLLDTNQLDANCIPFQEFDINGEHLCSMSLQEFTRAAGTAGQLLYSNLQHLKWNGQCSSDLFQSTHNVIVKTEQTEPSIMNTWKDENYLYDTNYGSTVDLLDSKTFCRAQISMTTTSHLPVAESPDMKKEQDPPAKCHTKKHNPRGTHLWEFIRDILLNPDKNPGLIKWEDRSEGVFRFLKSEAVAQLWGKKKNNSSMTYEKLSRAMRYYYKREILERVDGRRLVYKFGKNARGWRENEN
# Method in brief: as §1
# [6] = biological target: SPIB (Homo sapiens, UniProt Q01892 1-262)
# Method in brief: as §1
# [7] = biological target: T5, ELK3 (Homo sapiens, UniProt P41970 1-407)
# T5 sequence: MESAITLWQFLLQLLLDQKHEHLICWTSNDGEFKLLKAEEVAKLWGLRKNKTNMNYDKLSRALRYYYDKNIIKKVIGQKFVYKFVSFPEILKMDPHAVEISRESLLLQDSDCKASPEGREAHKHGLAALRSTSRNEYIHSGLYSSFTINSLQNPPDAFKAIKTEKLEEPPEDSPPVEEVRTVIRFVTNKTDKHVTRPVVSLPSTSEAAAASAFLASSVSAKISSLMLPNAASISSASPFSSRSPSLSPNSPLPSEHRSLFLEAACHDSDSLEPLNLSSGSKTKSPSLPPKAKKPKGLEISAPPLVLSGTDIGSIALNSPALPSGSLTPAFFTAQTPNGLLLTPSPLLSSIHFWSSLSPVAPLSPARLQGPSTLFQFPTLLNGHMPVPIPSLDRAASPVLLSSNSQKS
# Method in brief: as §1
# [8] = biological target: T6, SPIC (Homo sapiens, UniProt Q8N5J4 1-248)
# T6 sequence: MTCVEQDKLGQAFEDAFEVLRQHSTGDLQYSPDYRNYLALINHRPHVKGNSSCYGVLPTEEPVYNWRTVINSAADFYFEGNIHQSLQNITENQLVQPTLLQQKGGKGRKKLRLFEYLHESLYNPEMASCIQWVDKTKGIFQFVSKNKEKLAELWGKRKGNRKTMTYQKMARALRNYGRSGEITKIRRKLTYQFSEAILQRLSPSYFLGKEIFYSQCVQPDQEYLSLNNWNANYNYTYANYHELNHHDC
# Method in brief: as §1
# [9] = biological target: ELF4 (Homo sapiens, UniProt Q99607 1-663)
# Method in brief: as §1
# Chain of SPIB (Q01892 whole entry): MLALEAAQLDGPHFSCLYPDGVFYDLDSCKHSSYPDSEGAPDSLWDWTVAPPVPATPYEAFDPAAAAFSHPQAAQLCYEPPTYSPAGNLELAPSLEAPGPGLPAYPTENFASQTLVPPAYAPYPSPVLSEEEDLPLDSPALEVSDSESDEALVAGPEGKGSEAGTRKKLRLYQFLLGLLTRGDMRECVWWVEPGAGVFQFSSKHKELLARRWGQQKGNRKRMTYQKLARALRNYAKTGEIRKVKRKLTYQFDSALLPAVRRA
# Chain of ELF4 (Q99607 whole entry): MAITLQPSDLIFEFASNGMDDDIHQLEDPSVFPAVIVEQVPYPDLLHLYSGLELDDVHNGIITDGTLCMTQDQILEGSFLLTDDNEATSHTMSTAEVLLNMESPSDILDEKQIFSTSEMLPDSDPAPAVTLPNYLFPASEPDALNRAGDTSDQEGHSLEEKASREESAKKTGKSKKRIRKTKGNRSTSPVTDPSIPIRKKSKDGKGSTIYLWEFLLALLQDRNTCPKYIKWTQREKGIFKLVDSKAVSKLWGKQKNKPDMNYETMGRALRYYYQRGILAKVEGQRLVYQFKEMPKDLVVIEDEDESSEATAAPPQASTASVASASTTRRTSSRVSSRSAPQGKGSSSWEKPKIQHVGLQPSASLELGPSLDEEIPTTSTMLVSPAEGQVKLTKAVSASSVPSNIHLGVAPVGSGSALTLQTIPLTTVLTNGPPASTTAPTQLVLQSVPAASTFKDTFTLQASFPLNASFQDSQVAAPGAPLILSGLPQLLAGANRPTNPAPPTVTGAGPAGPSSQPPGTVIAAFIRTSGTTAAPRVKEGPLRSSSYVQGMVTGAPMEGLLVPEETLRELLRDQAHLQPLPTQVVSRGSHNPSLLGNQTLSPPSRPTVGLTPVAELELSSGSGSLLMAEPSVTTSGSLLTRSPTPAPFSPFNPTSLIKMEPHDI
# Chain of ELF1 (P32519 whole entry): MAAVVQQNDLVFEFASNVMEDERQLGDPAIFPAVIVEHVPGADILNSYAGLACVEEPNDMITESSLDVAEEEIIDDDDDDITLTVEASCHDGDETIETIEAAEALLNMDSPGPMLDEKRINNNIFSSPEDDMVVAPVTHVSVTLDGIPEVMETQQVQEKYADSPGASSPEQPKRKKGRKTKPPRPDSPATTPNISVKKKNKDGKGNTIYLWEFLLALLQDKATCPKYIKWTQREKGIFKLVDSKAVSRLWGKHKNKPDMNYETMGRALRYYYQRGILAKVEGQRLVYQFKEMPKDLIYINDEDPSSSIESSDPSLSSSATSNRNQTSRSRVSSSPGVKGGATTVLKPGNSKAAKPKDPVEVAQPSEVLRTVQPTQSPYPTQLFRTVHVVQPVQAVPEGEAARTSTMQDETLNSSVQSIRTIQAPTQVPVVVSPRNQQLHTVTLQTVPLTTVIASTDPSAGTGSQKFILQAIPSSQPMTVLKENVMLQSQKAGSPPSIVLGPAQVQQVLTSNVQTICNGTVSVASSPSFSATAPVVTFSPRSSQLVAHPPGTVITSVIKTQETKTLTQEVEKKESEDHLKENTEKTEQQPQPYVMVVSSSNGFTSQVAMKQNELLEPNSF
sequence,measurement,setting,value
GCTGGT,binding signal,[1],"1.23 fold enrichment (6-mer frequency, TF over GST control)"
same,binding signal,[2],"1.15 fold enrichment (6-mer frequency, TF over GST control)"
same,binding signal,[3],"1.28 fold enrichment (6-mer frequency, TF over GST control)"
same,binding signal,[4],"1.04 fold enrichment (6-mer frequency, TF over GST control)"
same,binding signal,[5],"1.2 fold enrichment (6-mer frequency, TF over GST control)"
same,binding signal,[6],"1.18 fold enrichment (6-mer frequency, TF over GST control)"
same,binding signal,[7],"1.19 fold enrichment (6-mer frequency, TF over GST control)"
same,binding signal,[8],"1.08 fold enrichment (6-mer frequency, TF over GST control)"
same,binding signal,[9],"1.11 fold enrichment (6-mer frequency, TF over GST control)"
